Key:
Experiment in all cases: thermal shift delta Tm vs DMSO control; higher = stronger stabilization (binding)
Conditions in all cases: 12.5 µM; protein concentration 2 µM
LOC_OS01G01410-cb001 = tested on: LOC_OS01G01410-cb001
In short: (§1)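 Purified, E. coli-expressed rice kinase domain constructs were tested by differential scanning fluorimetry in 96-well plates: 19.5 μl of 2 μM kinase in 100 mM potassium phosphate pH 7.5, 150 mM NaCl, 10% glycerol, 5 × SYPRO Orange, plus compound in DMSO. Fluorescence was read from 25°C to 95°C at 0.05°C/s. Melting temperatures came from Boltzmann fits, and the shift is the triplicate mean relative to protein with DMSO alone.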

LOC_OS01G02750-cb003 = tested on: LOC_OS01G02750-cb003
In short: as §1

LOC_OS01G10900-cb004 = tested on: LOC_OS01G10900-cb004
In short: as §1

LOC_OS01G13800-cb001 = tested on: LOC_OS01G13800-cb001
In short: as §1

LOC_OS01G14860-cb001 = tested on: LOC_OS01G14860-cb001
In short: as §1

LOC_OS01G21960-cb002 = tested on: LOC_OS01G21960-cb002
In short: as §1

LOC_OS01G39600-cb002 = tested on: LOC_OS01G39600-cb002
In short: as §1

LOC_OS01G48390-cb002 = tested on: LOC_OS01G48390-cb002
In short: as §1

LOC_OS01G51400-cb002 = tested on: LOC_OS01G51400-cb002
In short: as §1

LOC_OS01G52050-cb004 = tested on: T1, LOC_OS01G52050-cb004
T1 sequence (whole entry): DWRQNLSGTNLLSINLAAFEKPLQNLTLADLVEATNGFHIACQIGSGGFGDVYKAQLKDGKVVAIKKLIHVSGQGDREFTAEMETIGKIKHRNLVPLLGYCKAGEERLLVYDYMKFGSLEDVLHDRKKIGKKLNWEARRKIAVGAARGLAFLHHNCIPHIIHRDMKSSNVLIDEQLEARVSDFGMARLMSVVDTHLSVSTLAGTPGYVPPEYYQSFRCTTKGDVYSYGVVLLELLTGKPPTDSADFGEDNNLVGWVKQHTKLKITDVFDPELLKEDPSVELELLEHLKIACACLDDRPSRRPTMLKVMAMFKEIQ
In short: as §1

LOC_OS01G57100-cb003 = tested on: LOC_OS01G57100-cb003
In short: as §1

LOC_OS01G60330-cb001 = tested on: LOC_OS01G60330-cb001
In short: as §1

LOC_OS01G60700-cb002 = tested on: LOC_OS01G60700-cb002
In short: as §1

LOC_OS01G63280-cb003 = tested on: LOC_OS01G63280-cb003
In short: as §1

LOC_OS01G67340-cb003 = tested on: LOC_OS01G67340-cb003
In short: as §1

LOC_OS01G70970-cb002 = tested on: LOC_OS01G70970-cb002
In short: as §1

LOC_OS02G07810-cb001 = tested on: LOC_OS02G07810-cb001
In short: as §1

LOC_OS02G08530-cb003 = tested on: LOC_OS02G08530-cb003
In short: as §1

LOC_OS02G14120-cb001 = tested on: LOC_OS02G14120-cb001
In short: as §1

LOC_OS02G17970-cb001 = tested on: LOC_OS02G17970-cb001
In short: as §1

Row | Compound | thermal shift delta Tm (LOC_OS01G01410-cb001) [°C] | thermal shift delta Tm (LOC_OS01G02750-cb003) [°C] | thermal shift delta Tm (LOC_OS01G10900-cb004) [°C] | thermal shift delta Tm (LOC_OS01G13800-cb001) [°C] | thermal shift delta Tm (LOC_OS01G14860-cb001) [°C] | thermal shift delta Tm (LOC_OS01G21960-cb002) [°C] | thermal shift delta Tm (LOC_OS01G39600-cb002) [°C] | thermal shift delta Tm (LOC_OS01G48390-cb002) [°C] | thermal shift delta Tm (LOC_OS01G51400-cb002) [°C] | thermal shift delta Tm (LOC_OS01G52050-cb004) [°C] | thermal shift delta Tm (LOC_OS01G57100-cb003) [°C] | thermal shift delta Tm (LOC_OS01G60330-cb001) [°C] | thermal shift delta Tm (LOC_OS01G60700-cb002) [°C] | thermal shift delta Tm (LOC_OS01G63280-cb003) [°C] | thermal shift delta Tm (LOC_OS01G67340-cb003) [°C] | thermal shift delta Tm (LOC_OS01G70970-cb002) [°C] | thermal shift delta Tm (LOC_OS02G07810-cb001) [°C] | thermal shift delta Tm (LOC_OS02G08530-cb003) [°C] | thermal shift delta Tm (LOC_OS02G14120-cb001) [°C] | thermal shift delta Tm (LOC_OS02G17970-cb001) [°C]
1 | Cn1cnc(N)c2ncnc1-2 [3-Methyladenine (3-MA)] | 0.6 | 5.26 | 0.17 | -0.02 | -0.3 | 0.32 | 0.46 | 1.12 | 0.76 | 0.09 | 1.89 | 1.27 | 0.77 | 0.22 | -0.29 | 0.22 | 0.96 | 1.08 | 0.61 | 0.34
2 | Cn1cc(/C=C2\C(=O)Nc3cccnc32)c2ccccc21 | 3.9 | 0.74 | 1.42 | -0.51 | 0.68 | 1.44 | -0.03 | 1.92 | 0.44 | 1.86 | 1.08 | 12.1 | 1.27 | 0.58 | 2.54 | 4.16 | 1.32 | 4.2 | 3.15 | 1.08
3 | C1=N/C2=N/c3ccc(OCCN4CCCC4)c(c3)COC/C=C/COCc3cccc(c3)C(=C1)N2 [Pacritinib (SB1518)] | 2.82 | 2.89 | 2.75 | -0.21 | 4.13 | 2.75 | 4.09 | 2.71 | 0.34 | 8.62 | 1.85 | 6.01 | 0.7 | 2.88 | 1.79 | 2.62 | 0.11 | 4.85 | 11.4 | 0.42
4 | COCCOc1cnc2ccn([C@H](C)c3nnc4c(F)cc(-c5cnn(C)c5)cn34)c(=O)c2c1 | 0.44 | 0.28 | 0.34 | -0.27 | 0.15 | 0.42 | -0.26 | 0.28 | 0.32 | 0.4 | 0.7 | -0.01 | 0.32 | 0.22 | 0.31 | 0.36 | 0.15 | 0.71 | 1.22 | 0.15
5 | Cc1ccc([N+](=O)[O-])cc1S(=O)(=O)N(C)/N=C/c1cnc2ccc(Br)cn12 | 1.6 | 11.6 | 7.32 | 0.52 | 8.02 | 3.8 | 1.85 | 1.1 | 0.2 | 11.7 | 3.41 | -0.03 | 1.24 | 1.7 | 3.58 | 4.2 | 0.51 | 6.04 | 9.06 | 1.2
6 | C[C@@H](NC(=O)c1ncnc(N)c1Cl)c1ncc(C(=O)Nc2cc(C(F)(F)F)c(Cl)cn2)s1 | 1.26 | 1.15 | 2.82 | -0.27 | 0.84 | 0.73 | -1.6 | 2.52 | 0.56 | 0.43 | 0.35 | 1.01 | 1.42 | 1.75 | 0.42 | 0.8 | 0.35 | 0.67 | 0.58 | 0.7
7 | CNC(=O)c1cc(Oc2ccc(NC(=O)Nc3ccc(Cl)c(C(F)(F)F)c3)c(F)c2)ccn1 [Regorafenib (BAY 73-4506)] | 2.09 | 0.82 | 0.16 | 0.79 | 2.04 | 0.87 | 0.21 | 0.48 | 0.2 | 0.67 | 0.31 | 0.62 | 0.77 | 1.71 | -0.62 | 0.36 | 0.73 | 0.93 | -0.11 | 0.55
8 | O=C1NC(=O)/C(=C/c2ccc3nccc(-c4ccncc4)c3c2)S1 | 1.21 | 0.63 | 0.95 | 0.37 | 0.98 | 0.96 | 1.76 | 0.2 | 0.08 | 0.79 | 0.39 | 0.51 | 0.74 | -0.17 | 0.62 | 0.07 | 0.58 | 0.62 | 3.14 | 0.7
9 | CC(C)(CO)n1cc(C(=O)c2cncc(NC(=O)Cc3ccc(Cl)cn3)c2)c2cnc(N)nc21 | 0.23 | 0.58 | 0.35 | 0.55 | 0.5 | 0.13 | 0.32 | 0.37 | -0.05 | 2.82 | 0.95 | 0.35 | 0.16 | 0.14 | 0.19 | 0.28 | -0.84 | 0.77 | 3.51 | 0.53
10 | CNC(=O)c1cc(Oc2ccc(NC(=O)Nc3ccc(Cl)c(C(F)(F)F)c3)cc2)ccn1 [Sorafenib] | 1.65 | 3.61 | 1.53 | 1.59 | 4.41 | 2.7 | 1.52 | 2.74 | 0.71 | 5.22 | 3.62 | 3.63 | 0.58 | 9.12 | 1.48 | 1.77 | 1.92 | 1.8 | 2.47 | 2.3
11 | O=C(Nc1nc2cccc(-c3ccc(CN4CCS(=O)(=O)CC4)cc3)n2n1)C1CC1 [Filgotinib (GLPG0634)] | 0.4 | 0.46 | 0.17 | 0.3 | 0.5 | 0.89 | -0.06 | 0.26 | 0.32 | 1.03 | 1.32 | 2.66 | 0.53 | 0.12 | 0.43 | 0.37 | 0.52 | 0.93 | 2.91 | 0.47
12 | O=C(O)c1ccc(Nc2ncc3c(n2)-c2ccc(Cl)cc2C(c2c(F)cccc2F)=NC3)cc1 | 1.36 | -0.24 | -0.28 | 0.41 | 0.03 | -0.02 | 0.1 | 0.02 | -0.16 | 0.07 | 0.51 | 0.82 | 0.64 | -0.31 | -0.46 | 0.46 | 0.3 | 0.39 | 0.88 | 0.07

Reference: the supplement of paper PMC9694430
